Only some compounds are listed: those with a hit (about 1.2% of all), similar ones and a draw of the others.
Mtb betalactam – beta-lactam sensitization of Mtb H37Rv; M. tuberculosis H37Rv growth with meropenem, percent inhibition; AID 434955; inhibition, % at 25 µM; hit rate 0.27% among 330,000; call rule not given here;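 also: growth measured after seven days incubation then overnight dye step; 0% = bacteria only wells and 100% = bacteria with antibiotic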
Vc quorum ag – induces V. cholerae light production without autoinducers | V. cholerae BH1578 lux reporter, luminescence, 6 h | hit rate 0.16% among 350,000 | activation, % at 18.7 µM; in the data active = activation mostly above about 9.7%, no sharp cut-off; inconclusive = no clear call, values can overlap the other calls; inactive = mostly below about 3.7%
PfHsp40 rescue – restores yeast growth despite PfHsp40 toxicity | hit rate 0.68% among 340,000 | growth rescue, % at 12.5 µM | AID 504582 | S. cerevisiae expressing PfHsp40, growth rescue, ATP luminescence; in the data active = growth rescue above about 28%, passing the limit was not always enough; inconclusive = no clear call, values can overlap the other calls;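 also: yeast W303a lacking pdr1 and pdr3 grown in galactose medium; growth measured after three days at 30 °C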
RN4220 kill – S. aureus RN4220 growth inhibition; inhibition, % (concentration not given with the values); AID 1259311; OD600, 16 h; hit rate 0.33% among 330,000; in the data active = inhibition above about 85%;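 also: plate controls were untreated cells for no effect and reference antibiotic for full effect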
ugtP null kill – growth inhibition of S. aureus ugtP deletion strain. growth inhibition, % (no concentration beside the values). S. aureus RN4220 ugtP deletion, OD600 growth, 16 h. AID 1259309. hit rate 0.54% among 330,000; in the data active = growth inhibition above about 68%;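 also: plate controls were untreated wells for no effect and antibiotic for full effect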
Numbers without * were called inactive.

For O=C(CSc1nnc(CNC(=O)c2cccs2)o1)NCC1CCCO1 (stereo unspecified) the results were Mtb betalactam 1, Vc quorum ag inactive, PfHsp40 rescue -1, RN4220 kill 4 and ugtP null kill 11.
CC(=O)Nc1cccc(C(C)=NNC(=O)c2ccc3c(c2)OCO3)c1 was read as RN4220 kill 2 and ugtP null kill 1.
`O=C(Oc1ccc(N(C(=O)c2ccncc2)S(=O)(=O)c2ccc(F)cc2)cc1)c1ccncc1` gave Mtb betalactam -1, Vc quorum ag 0, PfHsp40 rescue 5, RN4220 kill 3 and ugtP null kill -3.
For O=C(O)CCCc1ccc2c(c1)CCc1ccccc1-2 the results were Mtb betalactam 10, Vc quorum ag inactive and PfHsp40 rescue 185*.
`O=C(Cc1cccs1)NNC(=S)NCc1ccc(Cl)cc1` gave Mtb betalactam -6, Vc quorum ag 3, PfHsp40 rescue 72*, RN4220 kill 2 and ugtP null kill -8.
C(=NN(c1ccccc1)c1ccccc1)c1ccc2c(c1)OCO2 was read as RN4220 kill -2 and ugtP null kill 95*.
`Cc1cc2c(nc1C)CCCN2CC(C)ON=C1C2CCn3c(=O)n(-c4ccccc4)c(=O)n3C2C(O)C2OC12` (stereo unspecified) gave RN4220 kill 7 and ugtP null kill -1.
COc1ccc(Cn2c(SCc3ccc(C)cc3)nc3cc(OC)c(OC)cc3c2=N)cc1Cl was read as Mtb betalactam 100, Vc quorum ag inactive, PfHsp40 rescue 1, RN4220 kill 100* and ugtP null kill 99*.
Screening O=c1c2ccccc2nc(SCc2ccccc2Cl)n1Cc1ccccc1 returned Mtb betalactam -8, Vc quorum ag 26*, PfHsp40 rescue 0, RN4220 kill 4 and ugtP null kill 3.
`C=CCN(CC=C)C(=S)NC(=O)c1ccc(C)c(Br)c1` gave Mtb betalactam 94, Vc quorum ag -5, PfHsp40 rescue 296*, RN4220 kill 13 and ugtP null kill -5.
For O=C(N/N=C/c1cc(Br)cc(Cl)c1O)c1ccc2c(c1)OCO2 the results were Mtb betalactam 6, Vc quorum ag -1 and PfHsp40 rescue 257*.
`Cc1[nH]n(-c2ccccc2)c(=O)c1C(=O)c1ccccc1` gave Mtb betalactam 47, Vc quorum ag inactive, PfHsp40 rescue 1, RN4220 kill 20 and ugtP null kill -1.
CC12CN3CC(C)(CN(C1)C3c1ccccc1F)C2 (stereo unspecified) was read as Mtb betalactam -9, Vc quorum ag 1, PfHsp40 rescue 61*, RN4220 kill 1 and ugtP null kill 4.
For C#CCOCCOCCOCCNc1nc(N2CCOCC2)nc(N2CCN(C(=O)C(Cc3cc4ccccc4[nH]3)n3cc(C(N)Cc4ccc(O)cc4)nn3)CC2)n1 (stereo unspecified) the results were RN4220 kill -1 and ugtP null kill -10.
For O=C(N/N=C\c1cccc([N+](=O)[O-])c1O)C1COc2ccccc2O1 (stereo unspecified) the results were Mtb betalactam 1, Vc quorum ag 0 and PfHsp40 rescue 42*.
For CCCc1ccc(Oc2c(-c3ccc(O)c(C)c3O)n[nH]c2C)cc1 the results were Mtb betalactam 3, Vc quorum ag 0, PfHsp40 rescue 3, RN4220 kill 77 and ugtP null kill 97*.
ON=C(c1ccc(F)cc1)C1CC1c1c(F)cccc1Cl (stereo unspecified) was read as RN4220 kill 3 and ugtP null kill 8.
`O=C(N/N=C/c1cc(Br)c(O)c(Br)c1O)c1ccc2c(c1)OCCO2` gave Mtb betalactam 6, Vc quorum ag 0 and PfHsp40 rescue 152*.
Screening CC(=CCCC(C)(O)C1CC[C@@]2(C)C3CC=C4C(CCC(OC5OC(CO)C(O)C(O)C5O)C4(C)C)[C@]3(C)C(=O)C[C@]12C)COC1OC(CO)C(O)C(O)C1O (stereo partly specified) returned RN4220 kill 4 and ugtP null kill 0.
Cn1cc(C(=O)OCC(=O)NC2CCCCC2)c2ccccc21 was read as Mtb betalactam -1, Vc quorum ag 1, PfHsp40 rescue -1, RN4220 kill 1 and ugtP null kill -1.
Screening O=S1(=O)[C@H]2C[C@@H]3C=C[C@@]2(CN1Cc1cccc(C(F)(F)F)c1)O3 returned Mtb betalactam 10, Vc quorum ag -1, PfHsp40 rescue 0, RN4220 kill -7 and ugtP null kill 7.
For CC(=O)Oc1ccc(C=NNC(=O)C2CCCN2S(=O)(=O)c2ccc(Cl)cc2)cc1 (stereo unspecified) the results were RN4220 kill -1 and ugtP null kill 0.
Screening CC(C)(C)CC(=O)O/N=C(\N)c1ccccn1 returned Mtb betalactam -9, Vc quorum ag 0, PfHsp40 rescue 72*, RN4220 kill 7 and ugtP null kill 3.
`Cc1c(N2C(=O)c3ccccc3C2=O)c(=O)n(-c2ccccc2)n1C` gave Mtb betalactam -14, Vc quorum ag 17*, PfHsp40 rescue -1, RN4220 kill -10 and ugtP null kill 1.

Bioassay records from PubChem.
